Compounds without any hit were thinned out: in the full panel of roughly 79,000, 15% have a hit. Rule as the data show it: active = growth inhibition above about 70%; inactive = the rest.
Tests used:
[1] = NCI Yeast Anticancer Drug Screen. Data for the rad50 strain (AID 155);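 also: 0% = growth of vehicle-only cultures of the same strain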; conditions: S. cerevisiae rad50 strain growth inhibition; at 50.0 µM; hits give high values
How it was run: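 DNA repair mutant yeast, compound exposure, growth read-out; inhibition is taken relative to vehicle.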

[2] = NCI Yeast Anticancer Drug Screen. Data for the mec2-1 strain (AID 157); conditions: S. cerevisiae mec2-1 strain, at 50.0 µM, hits give high values
How it was run: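 Using mec2-1 yeast: add compound, measure growth, express inhibition versus vehicle-treated cultures.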

[3] = NCI Yeast Anticancer Drug Screen. Data for the sgs1 mgt1 strain (AID 161);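 also: 0% = growth of cultures given vehicle only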; conditions: S. cerevisiae sgs1 mgt1 strain, at 50.0 µM, hits give high values
How it was run: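 Compounds are added to genetically altered yeast, and growth is compared with cultures given vehicle alone to give percent inhibition.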

[4] = NCI Yeast Anticancer Drug Screen. Data for the cln2 rad14 strain (AID 165);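 also: 0% = growth equal to vehicle treated cultures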; conditions: S. cerevisiae cln2 rad14 strain, at 50.0 µM, hits give high values
How it was run: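 Yeast strain cln2 rad14, bearing defects in cell cycle control and DNA repair, serves as the test system; values reflect growth inhibition compared with vehicle.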

[5] = NCI Yeast Anticancer Drug Screen. Data for the bub3 strain (AID 167); conditions: S. cerevisiae bub3 mutant strain, at 50.0 µM, hits give high values
How it was run: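 In this screen, a yeast mutant lacking normal mitotic checkpoint function is challenged with compound. Relative growth versus vehicle gives the inhibition value.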

[6] = NCI Yeast Anticancer Drug Screen. Data for the mlh1 rad18 strain (AID 175); conditions: S. cerevisiae mlh1 rad18 strain growth inhibition; at 50.0 µM; hits give high values
How it was run: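 Steps: expose repair-defective yeast to compound; measure growth; express inhibition against vehicle-treated controls.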

Measured: growth inhibition

N#CCCCCCCn1cnc2c(=S)nc[nH]c21
inactive: [1] 4.9% | [2] 9.55% | [3] 17.9% | [4] -13% | [5] -4.7% | [6] 22.4%

CCOC(=O)CCC(NC1=C(Cl)C(=O)c2ccccc2C1=O)C(=O)O (configuration not stated)
inactive: [1] 12.2% | [2] 2.15% | [3] 20.4% | [4] -63.1% | [5] 0.15% | [6] 24.9%

CC(=O)CCn1ncc(Cl)c(Cl)c1=O
inactive: [1] 1.4% | [2] -18.3% | [3] 3.6% | [4] 7.7% | [5] 1.15% | [6] 4.3%

CC(=O)OC1CCC2(C)C(=CCC3C2CCC2(C)C3CCC23OCCS3)C1 (configuration not stated)
inactive: [1] 34.5% | [2] 3.4% | [3] 9.35% | [4] 9.1% | [5] -4.35% | [6] 8.5%

NS(=O)(=O)c1ccc(Nc2c3ccccc3nc3cc(Cl)ccc23)cc1
inactive: [1] 25.6% | [2] -17.8% | [3] 6.9% | [4] 3.3% | [5] -8.5% | [6] -13.3%

Cn1c(=O)c2[nH]c(CCCc3ccc([N+](=O)[O-])cc3)nc2n(C)c1=O
inactive: [1] -2.45% | [2] -5.5% | [3] -27.5% | [4] -26.9% | [5] -40.5% | [6] 4.75%

CC1=CCC(=O)[C@]2(C)C(CC(=O)O)[C@]3(C)C4=C(C)C(c5ccoc5)C[C@@H]4O[C@@H]3[C@H](O)[C@@H]12 (some centres not stated)
inactive: [1] 26.5% | [2] -9.6% | [3] 9.65% | [4] 41% | [5] -1.2% | [6] -67.8%

O=C(O)c1nccc2c(O)cccc12
inactive: [1] -5.75% | [2] -4.45% | [3] -16.1% | [4] -19.6% | [5] -23.9% | [6] 3.3%

CN(/N=C\c1ccc2ccccc2c1)C1=NCCCCN1
inactive: [1] -2.05% | [2] -5.45% | [3] -27.6% | [4] -37% | [5] -0.1% | [6] 1.6%

CN1C(=O)/C(=N/N(c2ccccc2)c2ccccc2)c2ccccc21
inactive: [1] -5.4% | [2] 26.6% | [3] -3.85% | [4] -3.55% | [5] 21.2% | [6] 5.5%

COc1ccccc1NC(=O)CC(=O)N1N=C(N(c2ccccc2)c2ccccc2)CC1c1ccccc1 (configuration not stated)
inactive: [1] 6.75% | [2] -1.1% | [3] -7.15% | [4] 9.8% | [5] 9.6% | [6] 23.1%

COc1ccc2nccc(CO)c2c1
inactive: [1] 4.95% | [2] -3.4% | [3] -0.8% | [4] -33.2% | [5] 5.7% | [6] 0.75%

O=[N+]([O-])c1ccc2c3c(ccc([N+](=O)[O-])c13)CC2
inactive: [1] -9.35% | [2] -13.3% | [3] -6.75% | [4] -29.2% | [5] -18.4% | [6] -18.3%

O=C1CC(Cc2n[nH]c3c2CCC3)CC(=O)N1
inactive: [1] -8.25% | [2] 2.65% | [3] -10.2% | [4] -16.4% | [5] -10% | [6] -13.2%

Cc1ccc(CNC(=O)NC(C)(C)C)cc1
inactive: [1] -3.05% | [2] -8.45% | [3] -2.65% | [4] -50.2% | [5] 1.85% | [6] 0.1%

C/C(=N\NC(=O)C(N)=O)c1c(O)cc(C)oc1=O
inactive: [1] -29.1% | [2] 5.2% | [3] 11.6% | [4] -23.1% | [5] 1.8% | [6] 15.7%

CCCCNc1ccc(S(=O)(=O)c2ccc(NCCCC)c([N+](=O)[O-])c2)cc1[N+](=O)[O-]
inactive: [1] 19.6% | [2] 6.6% | [3] 15.2% | [4] -1.4% | [5] 2.35% | [6] -9.8%

CCCC1CN2CCc3cc(OC)c(OC)cc3C2CC1=O (configuration not stated)
inactive: [1] 4.6% | [2] 23.6% | [3] 41.1% | [4] 12.4% | [5] 41.1% | [6] 39.8%

CC(C)(O)c1cc(=O)n(-c2ccccc2)[nH]1
inactive: [1] -6% | [2] -6.3% | [3] 6.55% | [4] -64.8% | [5] -18% | [6] -5.1%

CC1(C(=O)Sc2ccccc2)OC1(C)c1ccccc1 (configuration not stated)
inactive: [1] -8.5% | [2] 7.65% | [3] 4.85% | [4] -28.1% | [5] 14.8% | [6] 18.1%

COc1ccc(S(=O)(=O)N/N=C\c2cc(I)cc(I)c2O)cc1
inactive: [1] 27.9% | [2] 7.9% | [3] 25.2% | [4] 14.6% | [5] -1.8% | [6] 5.1%

COc1ccc(N2C(=O)C3c4[nH]c5ccccc5c4C4CCCCC4C3C2=O)cc1 (configuration not stated)
inactive: [1] -3.4% | [2] 5.1% | [3] -7.15% | [4] 9.95% | [5] -1.05% | [6] -6.05%

O=C1c2ccccc2C(=O)N1c1ccccc1Cl
inactive: [1] 4.45% | [2] -11% | [3] 27.8% | [4] -111% | [5] 39% | [6] 19.7%

CC1=NN(C(=O)CC(=O)NC(=O)CC(=O)Nc2ccccc2F)C(=O)C1N=Nc1ccc([N+](=O)[O-])cc1 (configuration not stated)
inactive: [1] 20.5% | [2] 22.6% | [3] 30% | [4] 16.3% | [5] 12.1% | [6] 8.2%

Oc1cc(OCCCc2ccc(F)cc2)cc2ccc3ccccc3c12
inactive: [1] 50.5% | [2] 43.5% | [3] 20.8% | [4] -32.5% | [5] 54% | [6] 43.1%

CC(=O)/C(=C/n1c(=S)[nH]c2ccccc21)C(=O)Nc1ccc([N+](=O)[O-])cc1
inactive: [1] -17.5% | [2] -2.75% | [3] -13.9% | [4] -8.9% | [5] -14.1% | [6] -13.2%

O=C1c2cccc(S)c2C(=O)c2cccc(S)c21
inactive: [1] -21.5% | [2] -11.3% | [3] -9.75% | [4] 4.7% | [5] 5.35% | [6] -15.5%

O=C1c2ccccc2C(=O)N1c1cccc([N+](=O)[O-])c1
inactive: [1] 0.5% | [2] 15.9% | [3] 16.4% | [4] -44.6% | [5] 26.4% | [6] 7.05%

COc1cc2c(cc1OC)C1CCN3C(=O)CCC3[N+]1(C)CC2 (configuration not stated)
inactive: [1] 46.6% | [2] -1.05% | [3] 28.9% | [4] -4.3% | [5] 3.2% | [6] 8.7%

CCOC(=O)C(=O)C(C(=O)c1ccccn1)c1nc2n(c1O)C(=N)N=N2 (configuration not stated)
inactive: [1] -4.1% | [2] 4.4% | [3] -3.1% | [4] -0.25% | [5] -5.35% | [6] 5.3%

COc1ccc([N+](=O)[O-])c2c1CONC2(C)C(=O)O (configuration not stated)
inactive: [1] 8.95% | [2] 16.2% | [3] 8.2% | [4] -4.95% | [5] 3.75% | [6] 16.2%

CCC(=O)OCCCCCCOC(=O)CC
inactive: [1] 18.3% | [2] 6% | [3] 12.5% | [4] -15% | [5] 19.9% | [6] -5.9%

Nc1nc(SCc2ccccc2Cl)cc(C(=O)O)n1
inactive: [1] 31.6% | [2] 34.7% | [3] 47.2% | [4] 4.15% | [5] 44% | [6] 53%

O=c1[nH]c(-c2ccccc2)c(-c2ccccc2)nc1Cl
inactive: [1] 6.35% | [2] 1.8% | [3] 6.5% | [4] -11.7% | [5] -19.1% | [6] 18.1%

CCCCCCCC(=O)N(CC)CC
inactive: [1] 13.5% | [2] -4.05% | [3] 25.4% | [4] -17.1% | [5] 1.6% | [6] 8.75%

Nc1nnc2nc(CC(=O)c3ccccc3)c(CC(=O)c3ccccc3)nn12
inactive: [1] -5.4% | [2] -2.9% | [3] 3% | [4] 32.6% | [5] -29% | [6] 16.2%

C=C1C(=O)OC2CCC(O)C12 (configuration not stated)
inactive: [1] 6.95% | [2] 5.15% | [3] 1.2% | [4] -30.6% | [5] -1.2% | [6] 11.7%
